The results in this text go back to PubChem BioAssay (NCATS).

Records with an inconclusive call do not appear. The source made the active and inactive calls. Calls follow the shape of the dose curve; as a rule, active = well fitted curve in the direction sought with a large enough effect; inconclusive = small, poorly fitted or top-dose-only effect, or another doubt; inactive = no such curve, though single readings can be large; an effect the other way counts as inactive or inconclusive.

The nature of assay [1]: qHTS of pediatric cancer cell lines to identify multiple opportunities for drug repurposing: Primary screen for control Hh wild type fibroblast cells (AID 1347106). Also: nearly all actives have a fitted effect of over 55% in size. Also: potency is read from the fitted curve at half-maximal effect. The procedure, abridged:
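Cells (500-1,000/well) in growth media were settled 5 h at 37 degrees C, then given compounds for 48 h. Viability was read as CellTiter-Glo luminescence. Primary runs used MIPE at 11 points (0.78 nM-46 µM) and NPC at 8 points (0.59 nM-46 µM); follow-ups used 11 points.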

Assay [2] can be described thus: qHTS of pediatric cancer cell lines to identify multiple opportunities for drug repurposing: Primary screen for Rh30 cells (AID 1347107). Also: nearly all actives have a fitted effect of over 75% in size. Also: potency is read from the fitted curve at half-maximal effect. The procedure, abridged: (§1)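 Cells (500-1,000/well) rested 5 h, then received compounds for 48 h; metabolically active cells were measured by CellTiter-Glo luminescence. Final concentrations spanned up to 46 µM (MIPE, 11-point) or 0.59 nM-46 µM (NPC, 8-point) in primary screens, 11-point in follow-ups.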

Assay [3] is described as follows: qHTS of pediatric cancer cell lines to identify multiple opportunities for drug repurposing: Primary screen for Rh41 cells (AID 1347108). Also: nearly all actives have a fitted effect of over 70% in size. Also: potency is read from the fitted curve at half-maximal effect. The procedure, abridged:
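Readout: CellTiter-Glo luminescence, 48 h treatment. Controls DMSO (neutral) and bortezomib 2.3 µM final (positive). Potency and efficacy taken from primary-screen concentration-response curves.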

A short description of assay [4]: qHTS of pediatric cancer cell lines to identify multiple opportunities for drug repurposing: Confirmatory screen for A673 cells (AID 1347110).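 Also: potency is read from the fitted curve at half-maximal effect; cells exposed to compound for 48 h before the viability read; nearly all actives have a fitted effect of over 65% in size.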 In a few lines:
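Cells plated at 500-1,000/well were treated five hours later with multi-point dilutions up to 46 µM final. After two days, CellTiter-Glo was added and luminescence read.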

Assay [5] is described as follows: qHTS of pediatric cancer cell lines to identify multiple opportunities for drug repurposing: Confirmatory screen for SK-N-MC cells (AID 1347111).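 Also: potency is read from the fitted curve at half-maximal effect; cells exposed to compound for 48 h before the readout; nearly all actives have a fitted effect of over 70% in size.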 In a few lines: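 Seed 500-1,000 cells/well; rest 5 h at 37 degrees C. Pin-transfer compounds, 11-point titration. Incubate 48 h. Add CellTiter-Glo, 15 min RT, read luminescence.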
A short description of assay [6]: qHTS of pediatric cancer cell lines to identify multiple opportunities for drug repurposing: Confirmatory screen for LAN-5 cells (AID 1347113). Also: potency is read from the fitted curve at half-maximal effect; nearly all actives have a fitted effect of over 65% in size. The procedure, abridged:
as §1

Assay [7] is described as follows: qHTS of pediatric cancer cell lines to identify multiple opportunities for drug repurposing: Confirmatory screen for DAOY cells (AID 1347114). Also: potency is read from the fitted curve at half-maximal effect; nearly all actives have a fitted effect of over 65% in size. The procedure, abridged: (§2)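 Viability measured as metabolically active cells via CellTiter-Glo luminescence following 48 hours of compound exposure, 11-point dilutions in confirmatory testing. 500-1,000 cells/well plated 5 hours before dosing; controls were DMSO and 2.3 µM bortezomib.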

Assay [8] is described as follows: qHTS of pediatric cancer cell lines to identify multiple opportunities for drug repurposing: Confirmatory screen for BT-37 cells (AID 1347117). Also: potency is read from the fitted curve at half-maximal effect; nearly all actives have a fitted effect of over 55% in size. In a few lines:
as §1

Assay [9] is described as follows: qHTS of pediatric cancer cell lines to identify multiple opportunities for drug repurposing: Confirmatory screen for TC32 cells (AID 1347118).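 Also: potency is read from the fitted curve at half-maximal effect; cells exposed to compound for 48 h before the read; nearly all actives have a fitted effect of over 65% in size.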 In a few lines: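 qHTS, TC32, 48 h drug treatment, CellTiter-Glo luminescence as a proxy for metabolically active cells; primary top concentration 46 µM (MIPE 11-pt, NPC 8-pt); confirmatory 11-pt.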
Assay [10] can be described thus: qHTS of pediatric cancer cell lines to identify multiple opportunities for drug repurposing: Confirmatory screen for Rh41 cells (AID 1347123).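 Also: potency is read from the fitted curve at half-maximal effect; 48 h compound exposure; nearly all actives have a fitted effect of over 60% in size.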 In a few lines:
as §1

The nature of assay [11]: qHTS of pediatric cancer cell lines to identify multiple opportunities for drug repurposing: Confirmatory screen for Rh18 cells (AID 1347125). Also: nearly all actives have a fitted effect of over 55% in size. Also: potency is read from the fitted curve at half-maximal effect. In a few lines: as §1
Assay [12] in a line: qHTS of pediatric cancer cell lines to identify multiple opportunities for drug repurposing: Confirmatory screen for Rh30 cells (AID 1347126). Also: potency is read from the fitted curve at half-maximal effect; nearly all actives have a fitted effect of over 55% in size. In a few lines:
as §1

A short description of assay [13]: qHTS of pediatric cancer cell lines to identify multiple opportunities for drug repurposing: Confirmatory screen for NB1643 cells (AID 1347109). Also: potency is read from the fitted curve at half-maximal effect; nearly all actives have a fitted effect of over 45% in size. In a few lines: as §1
A short description of assay [14]: qHTS of pediatric cancer cell lines to identify multiple opportunities for drug repurposing: Confirmatory screen for BT-12 cells (AID 1347112). Also: nearly all actives have a fitted effect of over 55% in size. Also: potency is read from the fitted curve at half-maximal effect. In a few lines: as §1
Assay [15] is described as follows: qHTS of pediatric cancer cell lines to identify multiple opportunities for drug repurposing: Confirmatory screen for SJ-GBM2 cells (AID 1347116). Also: nearly all actives have a fitted effect of over 60% in size. Also: potency is read from the fitted curve at half-maximal effect. The procedure, abridged: as §2
Assay [16] is described as follows: qHTS of pediatric cancer cell lines to identify multiple opportunities for drug repurposing: Confirmatory screen for MG 63 (6-TG R) cells (AID 1347119). Also: nearly all actives have a fitted effect of over 55% in size. Also: potency is read from the fitted curve at half-maximal effect. In a few lines:
as §1

Assay [17] is described as follows: qHTS of pediatric cancer cell lines to identify multiple opportunities for drug repurposing: Confirmatory screen for U-2 OS cells (AID 1347122). Also: nearly all actives have a fitted effect of over 65% in size. Also: potency is read from the fitted curve at half-maximal effect. In a few lines: as §1
The nature of assay [18]: qHTS of pediatric cancer cell lines to identify multiple opportunities for drug repurposing: Confirmatory screen for RD cells (AID 1347124). Also: potency is read from the fitted curve at half-maximal effect. In a few lines: as §1
Assay [19] in a line: qHTS of pediatric cancer cell lines to identify multiple opportunities for drug repurposing: Confirmatory screen for NB-EBc1 cells (AID 1347115).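 Also: potency is read from the fitted curve at half-maximal effect; cells exposed to compound for 48 h before the viability read; nearly all actives have a fitted effect of over 45% in size.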 The procedure, abridged:
as §1

Assay [20] in a line: qHTS of pediatric cancer cell lines to identify multiple opportunities for drug repurposing: Confirmatory screen for control Hh wild type fibroblast cells (AID 1347121). Also: nearly all actives have a fitted effect of over 70% in size. The procedure, abridged:
as §1

As to `CN1CCN(c2cc(C(=O)Nc3ccc4c(c3)-c3c(c(C(N)=O)nn3-c3ccc(F)cc3)CC4)c(Cl)cn2)CC1`, the Potency in assay [1] is 20.9 µM (active); in assay [2] it was 16.6 µM (active); in assay [3] it was 20.9 µM (active); in assay [4], 14.7 µM (active); in [5], 20.8 µM (active); in assay [6], 16.5 µM (active). In addition, the Potency in assay [7] is 23.3 µM (active); in [8] it was 20.8 µM (active); in assay [9], 20.8 µM (active); in [10], 14.7 µM (active); in assay [11], 26.1 µM (active); in [12], 0.465 µM (active).

With `O=C(O)c1ccc2c(c1)nc(Nc1cccc(Cl)c1)c1ccncc12`, the Potency result in assay [1] is “inactive”. Besides, in assay [3], the Potency was 14.8 µM (active).

For the molecule `CCN(CC)CCCCNc1ncc2cc(-c3cc(OC)cc(OC)c3)c(NC(=O)NC(C)(C)C)nc2n1`, the Potency in assay [1] is 29.6 µM (active); in [3], 11.8 µM (active).

With `CS(=O)(=O)c1ccc(-c2cnc(N)c(C(=O)Nc3ccccc3)n2)cc1`, the Potency entry in [1] and in [3] was “inactive” each time.

As to `COc1cccc2nc(-c3cccs3)nc(NN3C(=O)C=C(C)C3=O)c12`, the Potency entry in [1] is “inactive”. The Potency in [3] was 2.35 µM (active); in assay [13] it was 0.657 µM (active); in [4], 5.22 µM (active); in assay [5], 0.657 µM (active); in [14], 10.4 µM (active); in assay [6] it was 0.657 µM (active). Further, the Potency in [7] is 5.22 µM (active); in assay [15], 7.37 µM (active); in assay [8] it was 1.04 µM (active); in assay [9] it was 0.737 µM (active); in [16], 2.93 µM (active); in assay [17] it was 1.85 µM (active). Besides, the Potency is 0.827 µM (active) in assay [10], 5.22 µM (active) in [18], 20.8 µM (active) in assay [11] and 3.69 µM (active) in [12].

With `CCCCc1nc2cc(C=CC(=O)NO)ccc2n1CCN(CC)CC`, the Potency in [1] is 16.6 µM (active); in assay [3], 0.935 µM (active); in assay [13] it was 1.31 µM (active); in assay [4] it was 2.08 µM (active); in [5] it was 1.04 µM (active); in assay [14], 4.14 µM (active). Also, the Potency in [6] is 1.04 µM (active); in [7], 2.33 µM (active); in [19], 3.29 µM (active); in [15] it was 2.93 µM (active); in assay [8] it was 1.85 µM (active); in assay [9], 1.31 µM (active). Besides, the Potency in assay [16] was 1.31 µM (active); in assay [17], 1.85 µM (active); in assay [10], 1.31 µM (active); in assay [18] it was 2.33 µM (active); in assay [11] it was 1.47 µM (active); in assay [12], 3.69 µM (active).

For the molecule `C=CC(=O)N1CCC[C@@H](n2nc(-c3ccc(Oc4ccccc4)cc3)c3c(N)ncnc32)C1`, the Potency result in assay [1], in assay [14], in assay [15], in [20] and in assay [18] was “inactive” each time. Also, the Potency in assay [2] is 11.8 µM (active); in [5] it was 5.85 µM (active); in [9], 7.37 µM (active); in [10] it was 14.7 µM (active); in assay [12] it was 10.4 µM (active).

For the molecule `NC(=O)c1cccc2cn(-c3ccc([C@@H]4CCCNC4)cc3)nc12`, the Potency entry in assay [1], in assay [2], in assay [3], in assay [14], in [15] and in [20] was “inactive” each time. Moreover, the Potency entry in [17] and in [11] was “inactive” throughout. Moreover, the Potency was 5.22 µM (active) in [4], 2.08 µM (active) in assay [5], 5.22 µM (active) in assay [8] and 1.65 µM (active) in assay [9].

Turning to `Cc1ccc(C(N)=O)cc1Nc1nccc(-c2cn(C(C)C)c3cnccc23)n1`, the Potency result in assay [1], in assay [16] and in [20] was “inactive” in each case. In addition, the Potency in [3] is 18.7 µM (active); in assay [4], 9.55 µM (active); in assay [5], 7.59 µM (active); in [14] it was 13.5 µM (active); in assay [6], 8.51 µM (active); in assay [7] it was 13.5 µM (active). Also, the Potency in assay [15] is 21.4 µM (active); in assay [8] it was 6.76 µM (active); in assay [9], 7.59 µM (active); in [17], 15.1 µM (active); in assay [10] it was 13.5 µM (active).
